Data as given in PubChem BioAssay AID763 (NMMLSC, 2007).
Active and inactive are the calls of the source. No rule for the calls is given here.

target: fMet-Leu-Phe receptor (Homo sapiens) (UniProt P21462); experiment: FPR1 fluorescent ligand binding inhibitors, SAR follow-up, selectivity assay for FPRL1 ligand SAR project, cell-based, single concentration (AID 763); details: FPR1-expressing cells, active compounds read high; at 5.4 µM unless noted
Sequence (P21462 whole entry, looked up): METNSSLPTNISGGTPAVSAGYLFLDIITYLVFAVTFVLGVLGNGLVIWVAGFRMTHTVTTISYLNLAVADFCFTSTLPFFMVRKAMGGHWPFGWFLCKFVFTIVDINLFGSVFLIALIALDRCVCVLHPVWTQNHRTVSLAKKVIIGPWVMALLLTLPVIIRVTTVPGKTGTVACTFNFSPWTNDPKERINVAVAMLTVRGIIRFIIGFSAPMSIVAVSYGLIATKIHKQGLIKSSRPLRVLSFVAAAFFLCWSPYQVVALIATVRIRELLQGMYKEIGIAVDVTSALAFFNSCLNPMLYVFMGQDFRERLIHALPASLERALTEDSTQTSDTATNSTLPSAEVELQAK

Row | Compound | inhibition
1 | FC(F)(F)c1cc(-c2ccccc2)nc(N2CCN(C(c3ccccc3)c3ccccc3)CC2)n1 | -4.1% [at 4.7 µM] (inactive)
2 | CCOC(=O)N1CCN(c2nc(-c3cccc(OC)c3)cc(C(F)(F)F)n2)CC1 | -33.9% (inactive)
3 | Cc1ccc2nc(N3CCN(C(=O)CCCC(=O)O)CC3)nc(-c3ccccc3)c2c1 | -4.8% [at 5.3 µM] (inactive)
4 | CCC(CC)C(=O)Nc1cc(-c2cn3cccnc3n2)ccc1OC | -5.9% [at 6.6 µM] (inactive)
5 | CCOC(=O)N1CCN(c2nc(-c3ccc(F)cc3)cc(C(F)(F)F)n2)CC1 | 0.3% [at 5.6 µM] (inactive)
6 | COc1ccc(-c2cn3cccnc3n2)cc1NC(=O)c1ccc(C)c(C)c1 | -2.6% [at 6 µM] (inactive)
7 | CCOC(=O)N1CCN(c2nc(-c3cccc(Cl)c3)c3c(n2)-c2ccccc2OC3)CC1 | 3.2% [at 4.9 µM] (inactive)
8 | CC(=O)N1CCN(c2nc(-c3ccccc3)c3cc(C)ccc3n2)CC1 | -0.1% [at 6.4 µM] (inactive)
9 | FC(F)(F)c1cc(-c2ccccc2)nc(N2CCN(Cc3ccccc3)CC2)n1 | -9.1% [at 5.6 µM] (inactive)
10 | FC(F)(F)c1cc(-c2cccs2)nc(N2CCN(C(c3ccccc3)c3ccccc3)CC2)n1 | -2.4% [at 4.6 µM] (inactive)
11 | COc1ccc(-c2cn3cccnc3n2)cc1NC(=O)c1cccc(Br)c1 | 0.1% [at 5.3 µM] (inactive)
12 | O=C(C1CCCCC1)N1CCN(c2nc(-c3ccccc3Cl)c3cc(Br)ccc3n2)CC1 | 3.4% [at 4.3 µM] (inactive)
13 | Clc1ccccc1N1CCN(c2nc(-c3ccccc3)c3cc(Br)ccc3n2)CC1 | 2.1% [at 4.6 µM] (inactive)
14 | Clc1cccc(-c2nc(N3CCN(C4CCCCC4)CC3)nc3c2COc2ccccc2-3)c1 | -4.5% [at 4.8 µM] (inactive)
15 | COc1ccccc1-c1cc(C(F)(F)F)nc(N2CCN(C(c3ccccc3)c3ccccc3)CC2)n1 | 6.5% [at 4.4 µM] (inactive)
16 | COc1ccc(-c2cn3cccnc3n2)cc1NC(=O)C1CC1 | -2.9% [at 7.2 µM] (inactive)
17 | COc1ccc(-c2cn3cccnc3n2)cc1NC(=O)c1cccc(OC)c1OC | -0.2% [at 5.5 µM] (inactive)

Row | Compound | inhibition
18 | Cc1ccc2nc(N3CCN(C(=O)CCC(=O)O)CC3)nc(-c3ccccc3)c2c1 | 5.7% [at 5.5 µM] (inactive)
19 | COc1ccc(C(=O)Nc2cc(-c3cn4cccnc4n3)ccc2OC)cc1 | 3.4% [at 5.9 µM] (inactive)
20 | Cc1nc2c3c(-c4ccccc4)nc(N4CCN(C)CC4)nc3nn2c(C)c1CCC(=O)O | 0% [at 5 µM] (inactive)
21 | COc1cccc(-c2cc(C(F)(F)F)nc(N3CCN(c4ccccc4OC)CC3)n2)c1 | -2.3% [at 5 µM] (inactive)
22 | CC(C)(C)OC(=O)N1CCN(c2nc(-c3ccccc3)c3cc(Br)ccc3n2)CC1 | 3.5% [at 4.7 µM] (inactive)
23 | COc1ccc(-c2cn3cccnc3n2)cc1NC(=O)c1ccccc1OC | 3.8% [at 5.9 µM] (inactive)
24 | O=C(c1cccc(F)c1)N1CCN(c2nc(-c3ccc(F)cc3)cc(C(F)(F)F)n2)CC1 | -0.1% [at 5 µM] (inactive)
25 | CN1CCN(c2nc(-c3ccccc3)cc(C(F)(F)F)n2)CC1 | -5.9% [at 6.9 µM] (inactive)
26 | O=C(O)CCC(=O)N1CCN(c2nc(-c3ccccc3)c3cc(Br)ccc3n2)CC1 | -0.5% [at 4.7 µM] (inactive)
27 | CCOc1ccc(C(=O)Nc2cc(-c3cn4cccnc4n3)ccc2OC)cc1 | -6.6% [at 5.7 µM] (inactive)
28 | Cc1ccccc1N1CCN(c2nc(-c3ccccc3)c3cc(Br)ccc3n2)CC1 | 3.5% [at 4.8 µM] (inactive)
29 | Fc1ccc(-c2cc(C(F)(F)F)nc(N3CCN(C(c4ccccc4)c4ccccc4)CC3)n2)cc1 | 1.3% [at 4.5 µM] (inactive)
30 | COc1ccc(-c2cn3cccnc3n2)cc1NC(=O)C1CCCCC1 | 3.2% [at 6.3 µM] (inactive)
31 | FC(F)(F)c1cc(-c2ccccc2)nc(N2CCN(c3cccc(Cl)c3)CC2)n1 | -2.5% [at 5.3 µM] (inactive)
32 | COc1ccc(-c2cn3cccnc3n2)cc1NC(=O)Cc1cccc(C)c1 | 4.7% [at 6 µM] (inactive)
33 | CCOC(=O)N1CCN(c2nc(-c3ccc(OC)cc3)cc(C(F)(F)F)n2)CC1 | -5.3% (inactive)
34 | CCCCOc1ccc(C(=O)Nc2cc(-c3cn4cccnc4n3)ccc2OC)cc1 | 2.6% [at 5.3 µM] (inactive)
